12-LOX inh: inhibitors of human 12S-lipoxygenase ALOX12 | AID 1671190 | purified 12hLO, xylenol orange hydroperoxide absorbance | Potency, µM (series often up to 108 µM), usual class: inhibitors | P18054 | 580,000 compounds, 1.1% hits
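Purified human 12hLO at 150 nM in 25 mM Hepes, 0.01% Triton X-100, pH 7.0, preincubated 15 min at room temperature with compound. Reaction started with 40 uM arachidonic acid, 30 min at room temperature. Hydroperoxide measured by Fe-xylenol orange, 573/405 nm absorbance ratio.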
BAZ2B block: blocks human BAZ2B | AID 504333 | 360,000 compounds, 4.4% hits | Q9UIF8 | AlphaScreen BAZ2B-H3K14Ac peptide displacement | Potency, µM (top dose mostly 114 µM), hits mostly inhibitors; also: nearly all actives have a fitted effect of over 60% in size
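AlphaScreen displacement of biotin-H3(5-23)K14Ac peptide (50 nM final) from BAZ2B (50 nM final) in PBS pH 7.4, 0.01% Tween-20; complex preformed 30 min RT, then compounds (top 110 uM) 30 min RT, beads 20 min dark.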
HP1b chromo inh: blocks HP1-beta chromodomain binding to methylated histone tails; P83916; AlphaScreen HP1-beta / biotin-H3K9me3 peptide binding; Potency, µM (top dose mostly 114 µM), hits mostly inhibitors; 390,000 compounds, 0.56% hits; AID 540317; also: nearly all actives have a fitted effect of over 70% in size
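Compound inhibition of the preformed complex between 50 nM HP1-beta and 50 nM biotinylated H3K9me3 peptide was read by AlphaScreen. Buffer was PBS pH 7.4 with 0.01% Tween-20. Incubations ran 30 min at room temperature, with 10 ug/mL donor/acceptor beads.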
JMJD2A Tudor inh: inhibitors of human JMJD2A Tudor domain | AlphaScreen JMJD2A-Tudor / H3K4me3 peptide binding | Potency, µM (top dose mostly 114 µM), actives largely listed as inhibitors | 390,000 compounds, 4.4% hits | AID 504339; also: nearly all actives have a fitted effect of over 50% in size
PLK1 PBD inh: blocks phosphopeptide binding to human PLK1 polo-box domain; P53350; Plk1 PBD binding of FITC phosphopeptide, fluorescence polarization; Potency, µM, actives largely listed as inhibitors; 360,000 compounds, 2.8% hits; AID 720504; also: series mostly up to about 57 µM; nearly all actives have a fitted effect of over 65% in size
Target sequence (P53350 whole entry, looked up, the tested form may be a part): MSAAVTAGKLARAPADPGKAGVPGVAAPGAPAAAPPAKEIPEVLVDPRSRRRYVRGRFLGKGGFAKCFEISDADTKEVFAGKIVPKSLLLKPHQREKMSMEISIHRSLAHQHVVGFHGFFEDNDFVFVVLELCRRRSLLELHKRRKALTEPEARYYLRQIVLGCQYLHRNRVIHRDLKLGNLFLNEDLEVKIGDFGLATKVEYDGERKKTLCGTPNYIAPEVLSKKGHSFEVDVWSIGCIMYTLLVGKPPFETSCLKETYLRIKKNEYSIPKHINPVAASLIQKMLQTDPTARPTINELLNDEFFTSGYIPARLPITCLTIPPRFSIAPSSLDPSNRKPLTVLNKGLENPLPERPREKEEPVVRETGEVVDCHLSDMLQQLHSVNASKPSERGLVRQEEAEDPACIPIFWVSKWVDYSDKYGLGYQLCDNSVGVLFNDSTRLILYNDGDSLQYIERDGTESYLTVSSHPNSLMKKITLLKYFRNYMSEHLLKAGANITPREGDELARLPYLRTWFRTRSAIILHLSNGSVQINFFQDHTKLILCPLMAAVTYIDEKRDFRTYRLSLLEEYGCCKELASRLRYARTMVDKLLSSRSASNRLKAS
G9a inh: blocks human histone lysine methyltransferase G9a | Q96KQ7 | G9a H3K9 monomethylation, AlphaScreen, 2 h | Potency, µM (highest dose often 102 µM), usual class: inhibitors | 350,000 compounds, 8.8% hits; also: nearly all actives have a fitted effect of over 75% in size
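Readings reflect AlphaScreen signal from monomethyl-H3K9 antibody detection. HMT at 20 nM; substrate b-H3K9 500 nM; cofactor SAM 20 uM; 2 h RT reaction; compounds tested as titrations in qHTS with 15 min preincubation.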
Hits are given with their value; i = inactive; ? = inconclusive; nt = no result shown; [ ] = dose if it differs, or a comment. A selection: hits, their analogues and other compounds. The true share with any hit is near 9%. Calls follow the shape of the dose curve; as a rule, active = well fitted curve in the direction sought with a large enough effect; inconclusive = small, poorly fitted or top-dose-only effect, or another doubt; inactive = no such curve, though single readings can be large; an effect the other way counts as inactive or inconclusive.

SMILES	12-LOX inh	BAZ2B block	HP1b chromo inh	JMJD2A Tudor inh	PLK1 PBD inh	G9a inh
CN(c1ccccc1)c1ccc(/C=C(/CCC(=O)O)c2nc3ccccc3s2)cc1[N+](=O)[O-]	?	nt	?	22µM	?	nt
Cc1cc(C)cc(OCC(=O)NN2C(=O)c3ccccc3C2=O)c1	i	i	i	i	i	i
Cc1cc2cc(CN(Cc3cccs3)S(=O)(=O)c3ccc4c(c3)OCCO4)c(=O)[nH]c2cc1C	i	i	i	i	i	i
CC(C)(CS)C(=O)N1CCC[C@H]1C(=O)O	nt	nt	nt	nt	nt	4.5µM
O=C(NCc1nnc(SCC(=O)N2CCCc3ccccc32)o1)c1ccco1	i	nt	i	i	i	?
CCN(CC)CCC(c1ccc(N(C)C)cc1)c1c(O)cc(OC)cc1OC (stereo unspecified)	i	50µM	?	40µM	i	?
Cc1ccc(CSCCNS(=O)(=O)c2ccc(C)cc2)cc1	?	i	i	i	i	i
Cc1nn2c(c1-c1ccccc1C(C)C)N(C(=O)Cc1ccc3c(c1)OCO3)CCC2	i	nt	nt	nt	nt	nt
O=S1(=O)CCN(CCCc2ccccc2)CC1	i	nt	nt	nt	i	nt
CN(C(=O)COC(=O)c1ccc(Br)c([N+](=O)[O-])c1)c1c(N)n(Cc2ccccc2)c(=O)[nH]c1=O	i	i	i	i	i	i[2.33 µM]
COc1ccc(N2CCN(c3cc(C)c4ccc(C)cc4n3)CC2)cc1	i	i	?	?	i	8.9µM
COc1ccc(-n2cc(C(=O)O)c3ccccc3c2=O)cc1	i	i	i	i	i	i
COc1ccc(/C=C/c2cc[n+](C(=O)Cc3ccccc3)cc2)cc1	i	?	i	i	i	i
Cc1cc(C)c(/C=C/c2onc(C)c2S(=O)(=O)N2CCC(C(=O)N3CCN(c4ccccc4)CC3)CC2)c(C)c1	?	i	i	22µM	nt	i
Cc1ccc(OCC(=O)Nc2ccc(S(=O)(=O)Nc3cc(C)nc(C)n3)cc2)cc1	i	i	i	i	i	i
COc1cccc(C(=O)Nc2nc3c(s2)CCCC3)c1	?	?	i	?	nt	10µM
CCC(C(=O)Nc1nc(C)cs1)c1ccccc1 (stereo unspecified)	i	i	i	50µM	27µM	i
Cn1c(=O)[nH]c2cc(-c3noc(-c4cccc(Cl)c4)n3)ccc21	i	i	i	i	nt	i
CC1=NN(c2ccc(Br)cc2)C(=O)/C1=C/c1cccs1	i	4.5µM	i	?	8.4µM	7.1µM
C=CCN(Cc1ccccc1)C(=O)Nc1ccc(C(=O)NCC)cc1	i	nt	nt	nt	nt	nt
COc1ccc(CC(=O)N[C@@H](C)C(=O)N2CCC3(CC2)NCCc2[nH]cnc23)cc1	i	i	i	i	i	?
Cc1[nH]c2ccc(-c3n[nH]c(=S)n3Cc3ccccc3)cc2c1C	?	?	i	?	i	7.9µM
COc1ccc(OC)c(NC(=O)CN(C)S(=O)(=O)c2ccc3[nH]c4c(c3c2)CCCC4)c1	i	?	?	?	nt	13µM
O=S(=O)(c1ccc(-c2n[nH]c(=S)o2)cc1)N1CCCC1	i	i	i	i	i	35µM
NS(=O)(=O)c1ccc(NC(=O)C2Cc3ccccc3CN2C(=O)c2ccco2)cc1 (stereo unspecified)	i	50µM	?	40µM	i	50µM
SMILES	12-LOX inh	BAZ2B block	HP1b chromo inh	JMJD2A Tudor inh	PLK1 PBD inh	G9a inh
COc1ccc(NC(=O)CN(C)C(=O)c2ccccc2Sc2ncnc3sc(C)c(C)c23)cc1	i	i	i	i	i	35µM
CCn1c(N)c(C(=O)NCCOC)sc1=S	?	i	?	i	26.7µM	i[12.7 µM]
O=C(Cn1c(-c2ccccc2)noc1=O)Nc1ccc(N2CCCCCC2)cc1	i	22.4µM	?	22.4µM	i	?
CC(O)C(=O)O (stereo unspecified)	nt	nt	nt	nt	nt	i
COc1ccc2cc(CN(Cc3cccnc3)S(=O)(=O)c3ccccc3)c(=O)[nH]c2c1	45µM	?	i	i	i	?
O=C(Nc1cc(C(=O)Nc2ccccc2C(=O)O)cc(C(=O)Nc2ccccc2C(=O)O)c1)c1ccccc1	?	i	i	?	21µM	i
Cc1cccc(C(=O)c2ccccc2C(=O)O)c1	i	i	i	i	i	i
CCN1CC2([N+](=O)[O-])C=CC(=O)C([N+](=O)[O-])(C1)C2CC(=O)c1ccccc1 (stereo unspecified)	?	?	i	?	?	?

Screens deposited in PubChem BioAssay by National Center for Advancing Translational Sciences (NCATS).
